CD40 NFkB inh: CD40 pathway inhibition in BL2 cells; AID 1053188; inhibition, % at 10 µM; BL2 NF-kB luciferase reporter, CD40L-induced, 4 h; 83,000 compounds, 0.94% hits;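 active = mean inhibition of at least 50% with a set share of replicates also reaching that level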;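 also: 0% = neutral control wells and 100% = IKK inhibitor VII at 50 µM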
* hit, by the source's call; [ ] = another dose, or the depositor's remark. The full list was thinned out, with hits kept by preference.

SMILES	CD40 NFkB inh
C[C@@H]1CN([C@H](C)CO)C(=O)c2cccc(NC(=O)C3CCCCC3)c2O[C@@H]1CN(C)C	2.9
C[C@H]1CN([C@@H](C)CO)C(=O)CCCn2nncc2CO[C@@H]1CN(C)S(C)(=O)=O	3.3[25 µM]
COc1cc(C(=O)NNC(=O)/C=C/c2ccccc2)cc(OC)c1OC	-8.8
COCc1nnc(NC(=O)C2CC(=O)N(c3ccc(C)c(Cl)c3)C2)s1 (centres undefined)	0.9
S=C(NCc1ccc(Cl)cc1)N1CCN(c2ccccn2)CC1	5.9
O=C(C1CCCC1)N1[C@@H](CO)[C@@H]2c3ccccc3NC[C@@H]21	-0.8
C[C@@H]1CN([C@H](C)CO)C(=O)c2ccccc2-c2ccccc2CO[C@@H]1CN(C)Cc1ccc(Oc2ccccc2)cc1	41.3[25 µM]
O=C(c1ccco1)N1CCN(S(=O)(=O)c2ccc3c(c2)CCN3C(=O)C2CCC2)CC1	9.2
COc1ccc2c(c1)CCc1c(C(=O)NCc3ccc(F)cc3)noc1-2	2.7
O=C(C[C@@H]1CC[C@H]2[C@@H](COC[C@@H](O)CN2CC2CCCCC2)O1)NCC1CC1	2.2
Cc1cc(S(=O)(=O)c2ccc(Cl)cc2)nc(S(=O)(=O)c2ccc(Cl)cc2)c1C#N	112.3*
CCCC(=O)Nc1ccc2c(c1)OC[C@H](C)NC[C@@H](C)[C@@H](OC)CN(C)C2=O	-3.9[25 µM]
CCOC(=O)c1cn2nc(N3CCCC3)ccc2n1	-2.2
COc1cccc(C(=O)Nc2ccc3c(c2)OC[C@H](C)N(C(=O)C2CCCC2)C[C@H](C)[C@@H](OC)CN(C)C3=O)c1	-3.7
C[C@H](CO)N1C[C@H](C)[C@@H](CN(C)Cc2ccc(Oc3ccccc3)cc2)Oc2c(NC(=O)c3ccncc3)cccc2C1=O	34.2
O=C(Nc1ccc(F)cc1)N1CCCCN2[C@H](CO)[C@@H](c3ccc(C#Cc4ccccc4)cc3)[C@H]2C1	4.4
Cc1nc2c(=O)n(C)c(=O)n(C)c2nc1Cl	105.3*
COc1ccc(S(=O)(=O)Nc2ccc3c(c2)C(=O)N([C@H](C)CO)C[C@H](C)[C@H](CN(C)Cc2ccc(C(F)(F)F)cc2)OCCCC[C@@H](C)O3)cc1	30.1[25 µM]
COc1ccc(NC(=O)Nc2cccc3c2O[C@@H](CN(C)C(=O)NC2CCCCC2)[C@@H](C)CN([C@H](C)CO)C3=O)cc1	1.2[25 µM]
COc1cc(/C=N/n2cnnc2)ccc1OC(=O)c1cccnc1	18.7
CN1CCN(c2ccc(NC(=O)N3CCc4ccccc43)cc2)CC1	73.0*
CCS(=O)(=O)N(C)C1c2cc(C#N)ccc2OC(C)(C)C1O (centres undefined)	1.1[25 µM]
COc1ccc2c3c([nH]c2c1)[C@H](CO)N(C)CC31CCN(C(=O)c2ccccn2)CC1	3.2[25 µM]
CC(C)(C)NCC(=Cc1ccccc1)C(=O)c1ccccc1	51.7*
O=C(C1CCC1)N1CC(=O)N2[C@H](CO)[C@H](c3ccc(C#CCc4ccccc4)cc3)[C@H]2C1	70.6*
SMILES	CD40 NFkB inh
O=C(/C=C/c1ccccc1)COC(=O)c1ccccc1	-16.8
CC(=O)N(C)C[C@H]1OCc2ccccc2-c2ccccc2C(=O)N([C@H](C)CO)C[C@H]1C	-9.6[25 µM]
COc1ccc(-c2onc(C)c2-c2ccc(C(=O)OC(C)C)o2)c(O)c1	33.5*
COC(=O)c1ccc(CSc2nnnn2-c2ccccc2)o1	-9.3
CNC(=O)c1cc2c(s1)CCCCCC2	4.6
C[C@@H]1CN([C@H](C)CO)C(=O)Cc2cc(NS(C)(=O)=O)ccc2O[C@@H]1CN(C)Cc1ccc(C(=O)O)cc1	-1.3
CN(C[C@H]1[C@@H](c2ccccc2)[C@@H](CO)N1C(=O)C1CCC1)C(=O)c1ccncc1	-10.8[25 µM]
COc1cccc(NC(=O)N[C@@H]2C=C[C@@H](CC(=O)NCc3ccncn3)O[C@H]2CO)c1	1.6[25 µM]
CCCCC(=O)Nc1ncc([N+](=O)[O-])s1	-23.7
Cc1ccccc1S(=O)(=O)Nc1ccc2c(c1)C(=O)N(C)[C@@H]1CC[C@H](CC(=O)O)O[C@@H]1CO2	9.6[25 µM]
CC(C)[C@@H](C)NC(=O)N(C)C[C@@H]1OCc2ccccc2-c2c(n(C)c3ccccc23)C(=O)N([C@H](C)CO)C[C@@H]1C	-10.6
COc1ccc([C@H]2C/C=C\C[C@@H](c3cccc(Cl)c3)NC(=O)[C@H](c3ccccc3)CC(=O)N2)c(OC)c1	5.7[25 µM]
CN1C(=O)c2ccccc2C(O)c2ccccc21 (centres undefined)	14.5
c1ccc(N2CCN(c3nc(NCc4ccco4)c4ccccc4n3)CC2)cc1	28.8
O=C(CN1CCN(Cc2ccccc2Cl)C1=O)NC1CCCCCCC1	10.7
COc1cc2c(cc1OC)[C@@H]1Cc3ccc(OC)c(OC)c3CN1CC2	2.7
O=C1c2ccccc2C(=O)C1c1ccc2ccccc2n1	52.4*
O=C(COCc1cc(-c2ccc3c(c2)OCO3)on1)N1CCCCC1	-68.4
Cc1nc(N2CCN(C(=O)c3ccco3)CC2)c(C#N)c2c1CCCC2	-7.3
CS(=O)(=O)N1CCCCN2[C@H](CO)[C@@H](c3ccc(Br)cc3)[C@@H]2C1	5.8[25 µM]
COC(=O)CCCSc1nccn1-c1ccccc1	-8.1
C[C@@H]1CN([C@H](C)CO)C(=O)c2ccccc2-c2ccccc2CO[C@@H]1CN(C)Cc1ccccc1	10.6
CSc1ncc(Cl)c(C(=O)Nc2cccc3ccccc23)n1	2.2
Cc1sc2ccccc2[n+]1CC(=O)O	-10.8
COc1ccc(OC(=O)N(C)C[C@H]2OCc3ccccc3-c3ccccc3C(=O)N([C@H](C)CO)C[C@H]2C)cc1	2.7
SMILES	CD40 NFkB inh
COc1ccc(-c2ccc([C@@H]3[C@H](C#N)N(C(=O)c4cccc(F)c4)[C@H]3CO)cc2)cc1	20.0[25 µM]
O=C1C=C(c2c(O)ccc3ccccc23)c2ccccc2C1=O	72.7*
Cc1ccc(Cn2c(C)c3cnn(CC(=O)NC4CCCC4)c(=O)c3c2C)cc1	-11.3
CN1c2ccc(-c3cccc(F)c3)cc2[C@@H]2[C@@H](CCN2C(=O)C2CC2)[C@H]1CO	-97.1
Nc1c(C(=O)N2CCOCC2)sc2nc3c(cc12)CCCC3	69.1*
CC1(C)Oc2ccc(C#N)cc2C(N2CCCC2=O)C1O (centres undefined)	-1.8[25 µM]
Cc1cc(O)c(C(C)C)cc1C1(c2cc(C(C)C)c(O)cc2C)OC(=O)c2ccccc21	38.7*
CC(C)OC(=O)c1cn(Cc2c(F)cccc2F)c2sc(-c3ccc(NC(=O)C(C)C)cc3)c(CN(C)Cc3ccccc3)c2c1=O	54.2*[25 µM]

Bioassay records from PubChem.
